According to publication PMC5540273 (PLoS ONE, 2017):

System: WNK3
Conditions: concentration: 1 μM,replicates: in singlicate; n = 1
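Also: KINOMEscan kinase panel screen.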

| Compound | %Inh |
| --- | --- |
| CC(C)N1C(=O)Cc2cc(Nc3ncc(C(F)(F)F)c(NCc4cccc(S(C)(=O)=O)c4)n3)ccc21 | 0% |
| CN(C)CC(O)COc1ccc(Nc2nccc(-c3cnn4nc(N5CCOCC5)ccc34)n2)cc1 (stereo not shown) [GW767488] | 18% |
| Cl.Cl.Nc1nc(-c2ccc3c(N)n[nH]c3c2)cc(N2CCCC(NC(=O)c3ccccc3)C2)n1 (stereo not shown) [GSK2286775] | 19% |
| Cc1cc2cn[nH]c2cc1-c1cccc2c(N)c(C(N)=O)nnc12 | 23% |
| CN(C)CCOc1ccc(-c2cc(-c3c[nH]nc3-c3ccccn3)ccn2)cc1 [GW835314] | 0% |
| COc1ccc(C[C@@H](CN)NC(=O)c2cc(Br)c(-c3ccnc4[nH]ccc34)s2)cc1.Cl.Cl [GSK1389063] | 5% |
| CNC(=O)c1ccccc1Sc1ccc2c(/C=C/c3ccccn3)n[nH]c2c1 | 0% |
| CCn1c(-c2nonc2N)nc2c(C#CC(C)(C)O)nc(OCCN)cc21.Cl.Cl [GSK902056] | 28% |
| Cc1ccc(-n2nc(C(C)(C)C)cc2NC(=O)Nc2ccc(OCCN3CCOCC3)c3ccccc23)cc1 [GW839464] | 0% |
| Nc1nc(Nc2ccccc2)cc(-c2ccc3c(N)n[nH]c3c2)n1 [GSK2225749] | 7% |
| CCN(CC)CCCCNc1ncc2cc(-c3c(Cl)cccc3Cl)c(NC(=O)NC(C)(C)C)nc2n1 | 0% |
| C[C@@H]1CCN(C(=O)CC#N)C[C@@H]1N(C)c1ncnc2[nH]ccc12 | 0% |
| O=C(NCCNc1ccnc(NCc2ccc(F)cc2)n1)c1cc2ccccc2s1 [GSK1379944] | 4% |
